# Sampled rows, rich in hits. Any-hit rate of the full collection: about 11%.
# HCV inhibitor – inhibitors of hepatitis C virus infection; AID 651820; Potency, µM (titrated, usually from 41.8 µM), without a hit: at the highest dose activity change, negative = inhibition, actives largely listed as inhibitors; 340,000 compounds, 3.4% hits; Huh7.5.1 HCVcc-Cre infection, luciferase reporter, 44 h
#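 Antiviral activity was scored by luciferase reporter output from cells infected with HCVcc-Cre (~0.5 moi) in presence of compound, 44 h infection period, cells seeded 1,000/well 4 h prior.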
# AMA1-RON2 inh – disrupts binding of P. falciparum AMA1 to RON2. AlphaScreen AMA1-biotinylated RON2 peptide binding. Potency, µM (top dose mostly 58.2 µM), without a hit: at the top dose activity change, negative = inhibition, actives largely listed as inhibitors. 360,000 compounds, 0.2% hits. AID 720542;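 note: 0% = vehicle wells and -100% = peptide control; nearly all actives have a fitted effect of over 45% in size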
#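 AMA1 (3D7) with his tag at 25 nM final met compounds first, then biotinylated RON2 peptide at 25 nM; detection used donor plus acceptor beads, 10 µg/mL apiece, read by AlphaScreen after 30 min at room temperature.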
# Pf growth 48h – inhibits P. falciparum growth in the first generation, 48 h | Potency, µM (titrated, usually from 28.7 µM), for the others: at the highest dose activity change, negative = inhibition, usual class: inhibitors | P. falciparum luciferase growth in erythrocytes, 48 h | AID 504832 | 310,000 compounds, 5.9% hits
#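 Growth was read as firefly luciferase luminescence after a 48 h, 37 C, 5% CO2 exposure of compounds to reporter-bearing P. falciparum cultures (0.1% parasitemia, 2% hematocrit final) in Albumax-supplemented RPMI 1640.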
# AmpC inh detg – blocks E. coli AmpC beta-lactamase in detergent assay | P00811 | AmpC hydrolysis of nitrocefin, absorbance 480 nm, 0.01% Triton | Potency, µM (top dose mostly 114 µM), without a hit: at the highest dose activity change, negative = inhibition, hits mostly inhibitors | 370,000 compounds, 0.041% hits | AID 485294;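 note: 0% = no-compound wells and -100% = no-enzyme wells; nearly all actives have a fitted effect of over 25% in size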
# Target sequence (P00811 whole entry, looked up): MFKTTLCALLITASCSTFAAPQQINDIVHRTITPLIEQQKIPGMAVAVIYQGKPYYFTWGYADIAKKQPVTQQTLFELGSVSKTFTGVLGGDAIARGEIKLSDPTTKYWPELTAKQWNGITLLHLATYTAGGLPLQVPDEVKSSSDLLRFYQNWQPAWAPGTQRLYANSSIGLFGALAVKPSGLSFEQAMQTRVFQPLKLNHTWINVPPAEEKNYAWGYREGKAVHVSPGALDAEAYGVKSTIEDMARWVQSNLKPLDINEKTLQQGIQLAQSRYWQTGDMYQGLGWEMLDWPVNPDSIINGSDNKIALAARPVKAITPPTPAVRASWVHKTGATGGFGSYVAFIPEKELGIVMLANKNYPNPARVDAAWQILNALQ
#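 20 mM phosphate pH 7.0 + 0.01% (detergent screen) or 0.0001% Triton X-100; 5.3 nM AmpC reagent; cpd preinc 15 min RT; nitrocefin (800 uM stock) to start; A480 q20 s × 4 min; Activity was normalised to no-enzyme and no-compound control wells.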
# Pf growth 96h – P. falciparum growth inhibition at 96 hours; P. falciparum luciferase reporter growth, 96 h; Potency, µM (doses to about 28.7 µM), without a hit: at the top dose activity change, negative = inhibition, actives largely listed as inhibitors; 320,000 compounds, 6.9% hits
#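 Plates of compound plus infected erythrocytes (2% hematocrit, 0.05% parasitemia final) incubate 96 hours, 37 C, 5% CO2. Detection reagent added; reduced luminescence from the parasites' luciferase reporter flags inhibition.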
# AmpC inh no detg – blocks E. coli AmpC beta-lactamase in detergent-free assay; 330,000 compounds, 0.52% hits; AmpC nitrocefin hydrolysis, absorbance 480 nm, 0.0001% Triton; Potency, µM (top dose mostly 57.1 µM), for inactives: at the highest dose activity change, negative = inhibition, hits mostly inhibitors; P00811;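 note: plate controls were no compound for no effect and no enzyme for full effect; nearly all actives have a fitted effect of over 20% in size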
#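 AmpC (5.3 nM in the dispensed reagent) in 20 mM phosphate pH 7.0 with 0.01% (detergent screen) or 0.0001% Triton X-100 was preincubated with compounds for 15 min at room temperature. Nitrocefin was then added from an 800 uM solution, and hydrolysis was followed at 480 nm.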
# * = called active by the depositor; ? = inconclusive; · = no result shown; ! = not active in a repeat; [ ] = remark or other dose. Calls come from the whole dose curve; as a rule, active = well fitted curve in the direction sought with a large enough effect; inconclusive = small, poorly fitted or top-dose-only effect, or another doubt; inactive = no such curve, though single readings can be large; an effect the other way counts as inactive or inconclusive. Unless noted, % is set by controls: 0 for no effect and ±100 for the full control effect; potency is the fitted concentration of half-maximal effect.
SMILES,HCV inhibitor,AMA1-RON2 inh,Pf growth 48h,AmpC inh detg,Pf growth 96h,AmpC inh no detg
CN1CCN(S(=O)(=O)c2cccc(C(=O)N(Cc3ccccc3)c3ccccc3)c2)CC1,0%,-22%,·,·,·,·
Cc1cc(C)c(O)c(N)c1,·,·,?,-1%,2.3µM*,-44%
CC12CCC(=O)N1c1ccccc1C(=O)N2c1ccccc1 (stereo not drawn),10%,-1%,11%,-11%,29%,1%
COc1ccc(NC(=O)CN(Cc2ccccc2)Cc2ccccc2)cc1S(N)(=O)=O,21%,-4%,?,-9%,?,26%
O[C@@H](CNC[C@H](O)c1ccccc1)c1ccccc1,-4%,17%,9.3µM*,0%,9.3µM*,-21%
Cc1ccc2c(CN3CC=C(c4ccccc4)CC3)cc(=O)oc2c1C,4%,-9%[11.6 µM],5.2µM*,0%,3.3µM*,-22%
COc1ccc(O[C@H]2C=C[C@@H](c3ccccc3)O[C@@H]2COC(=O)CC/C(C)=N/OC[C@@H](O)COCc2ccco2)cc1,3%[8.37 µM],·,?,-16%,?,222%
CCn1c(=O)c2cc(C(=O)N3CCN(c4cccc(Cl)c4)CC3)sc2c2ccccc21,·,·,·,11%,·,·
CCCCn1nc2cc(C(=O)NC3CCc4ccccc43)ccc2c1OCC (stereo not drawn),?,-4%,?,-2%,8.3µM*,?
Cc1[nH]c2ccccc2c1N=Nc1ccc(F)cc1,?,?,20%,10%,53%,-45%
CC1CCC(NCC(O)c2ccccc2)CC1 (stereo not drawn),-20%,2%,·,?,6.6µM*,-19%
Clc1ccc2[nH]c3c(N4CCC5(CC4)OCCO5)ncnc3c2c1,13µM*,-1%,?,?,?,-4%
Cc1cccc(C)c1NC(=O)COC(=O)CCc1c[nH]c2ccccc12,-1%,-7%,3.7µM*,2%,6.6µM*,2%
COc1ccccc1-c1cc(C(=O)N/N=C/c2ccc(C)s2)c2ccccc2n1,?,-7%,·,?,1.5µM*,1%
COC(=O)C1=C(c2ccc(Cl)c(C(F)(F)F)c2)C[C@@H]2CC[C@H]1N2C(=O)NCC1CC1,?,-15%,12µM*,0%,6.6µM*,92%
O=C(NCCC1=CCCCC1)c1c(O)nc2sccn2c1=O,?,14%,12µM*,-4%,?,-2%
CC1(C)OC2CC3C4CC(F)C5=CC(=O)C=CC5(C)C4(F)C(O)CC3(C)C2(C(=O)CO)O1 (stereo not drawn),15%,8%,?,-7%,5.9µM*,-3%
CCOC(=O)N1CCN(S(=O)(=O)c2ccc(Br)s2)CC1,11%,6%,-10%,?,-72%,-3%
Cc1nc(C(=O)N2CCCC(Nc3ccc(C)c(C)c3)C2)cs1 (stereo not drawn),21%,9%,3%,1%,275%,3%
CCN(C(=O)c1c(C)oc2ncn(CC(C)C)c(=O)c12)c1cccc(Cl)c1,·,·,·,-1%,·,·
Cc1cc(NC(=O)CCS(=O)(=O)c2cc(Br)cc3c2N(C(=O)C2CC2)CC3)ccc1Br,·,·,·,5%,·,·
Cc1cc2c(cc1S(=O)(=O)N(C)CC(=O)Nc1ccc(C#N)cc1)OCC(=O)N2,·,·,·,5%,·,·
COc1ccc(OC)c(S(=O)(=O)N2CCC(C(=O)Nc3cc(C)ccc3C)CC2)c1,-15%,7%,·,?,13µM*,8%
COc1ccc(Cl)cc1NC(=O)c1ccc2c(c1)CCCN2S(C)(=O)=O,·,·,·,26%,·,·
CCOC(=O)c1[nH]c(C)c(CCC(=O)Nc2cc(Cl)ccc2C)c1C,·,·,·,-5%,·,·
SMILES,HCV inhibitor,AMA1-RON2 inh,Pf growth 48h,AmpC inh detg,Pf growth 96h,AmpC inh no detg
O=C(CSc1ccc2nnc(-c3ccccn3)n2n1)Nc1ccccc1F,23%,2%,9.3µM*,5%,-31%,-16%
CCOc1ccc(/C=N/n2cnnc2)cc1,4%,11%,0%,-4%,·,-13%
CC(=O)OCC1=C(C(=O)O)N2C(=O)[C@@H](NC(=O)Cc3cccs3)[C@H]2SC1,0.56µM*!,0%,-13%,7.1µM*,-9%,8.9µM*
CCOc1ccc(NC(=O)Cc2ccc(-n3c(C)nc4cccnc43)cc2)cc1,·,·,·,19%,·,·
COc1ccc(C(CNC(=O)COc2ccc(Cl)cc2C)N2CCCCC2)cc1 (stereo not drawn),?,-7%,12µM*,-3%,-29%,-14%
CCN1CCN(c2ccc(Cl)cc2NC(=O)c2ccc(-n3nc(C)cc3C)cc2)CC1,?,-5%,4.1µM*,5%,?,203%
COc1ccc(N2CCN(Cc3nnc(-c4cccc(Br)c4)o3)CC2)cc1,·,·,·,15%,·,·
O=C(CSCC(=O)NC1CC1)Nc1ccc2ccccc2c1,28%,15%,13µM*,?,?,-7%
CCOC(=O)C(Cc1ccccc1)C(=O)Nc1ccc(NC(=O)C(Cc2ccccc2)C(=O)OCC)cc1 (stereo not drawn),10%,5%,10%,-15%,105%,-9%
CC1=C(C(=O)Nc2cccc(C(=O)NC3CCCCC3C)c2)SCCO1 (stereo not drawn),?,-10%,-11%,1%,9.3µM*,-12%
COc1ccc2c(c1)CC/C(=C\C=C\c1ccccc1OC)C2=O,?,-10%,-11%,-16%,?,-29%
Cc1ccc(S(=O)(=O)Nc2cc(C(=O)NCCN(C)C)ccc2N2CCCC2)cc1,10%,5%,-3%,-10%,8.3µM*,31%
Cc1ccc(CN2CCN(CC(=O)N3CCc4ccccc4C3)C2=O)cc1,·,·,-6%,2%,17µM*,47%
Clc1ccc2c(c1)C(c1ccccc1Cl)=NCc1nnc(N3CCN(CCOc4ccccc4)CC3)n1-2,?,-1%[11.6 µM],?,?,9.3µM*,265%
O=C(CCC(=O)Nc1cc(C(F)(F)F)ccc1Cl)N/N=C\c1cc([N+](=O)[O-])ccc1O,-2%,39%,13µM*,-10%,266%,-37%
Cc1oc2ncn(CC(C)C)c(=O)c2c1C(=O)Nc1cc(F)ccc1F,·,·,·,-4%,·,·
COC1=C(Nc2ccccc2OC)C(=O)c2ccccc2C1=O,17%,?,2.3µM*,-9%,2.3µM*,-19%
CCc1ccc(NC(=O)c2sc(-n3nc(C)c(CCC(C)C)c3C)nc2C)cc1,·,·,·,10%,·,·
Cc1cc(C)n(-c2nnc(C)n2/N=C/c2cc(Br)ccc2OCc2ccccc2)n1,-13%,-8%,4.7µM*,-10%,7%,65%
Cc1cc(C)cc(N2C(=O)CSC2c2cccs2)c1 (stereo not drawn),3%,17%,?,-8%,39%,-6%

# Assay outcomes as filed in PubChem.
